The target in assay [1] is Thyrotropin receptor (Homo sapiens) (UniProt P16473). Description: qHTS assay to identify small molecule antagonists of the thyroid stimulating hormone receptor (TSHR) signaling pathway (AID 1259385; calls by dose curve; also: nearly all actives have a fitted effect of over 20% in size). In outline: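 TSHR-HEK293 cells (800/well) plated 18 h, then compounds with Ro20-1724 and TSH at 1.5 ng/mL final, 30 min at room temperature. cAMP quantified by HTRF (cAMP-d2/anti-cAMP-cryptate, 1 h); 15 concentrations in triplicate.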
Thyrotropin receptor (Homo sapiens), sequence (P16473 whole entry, looked up): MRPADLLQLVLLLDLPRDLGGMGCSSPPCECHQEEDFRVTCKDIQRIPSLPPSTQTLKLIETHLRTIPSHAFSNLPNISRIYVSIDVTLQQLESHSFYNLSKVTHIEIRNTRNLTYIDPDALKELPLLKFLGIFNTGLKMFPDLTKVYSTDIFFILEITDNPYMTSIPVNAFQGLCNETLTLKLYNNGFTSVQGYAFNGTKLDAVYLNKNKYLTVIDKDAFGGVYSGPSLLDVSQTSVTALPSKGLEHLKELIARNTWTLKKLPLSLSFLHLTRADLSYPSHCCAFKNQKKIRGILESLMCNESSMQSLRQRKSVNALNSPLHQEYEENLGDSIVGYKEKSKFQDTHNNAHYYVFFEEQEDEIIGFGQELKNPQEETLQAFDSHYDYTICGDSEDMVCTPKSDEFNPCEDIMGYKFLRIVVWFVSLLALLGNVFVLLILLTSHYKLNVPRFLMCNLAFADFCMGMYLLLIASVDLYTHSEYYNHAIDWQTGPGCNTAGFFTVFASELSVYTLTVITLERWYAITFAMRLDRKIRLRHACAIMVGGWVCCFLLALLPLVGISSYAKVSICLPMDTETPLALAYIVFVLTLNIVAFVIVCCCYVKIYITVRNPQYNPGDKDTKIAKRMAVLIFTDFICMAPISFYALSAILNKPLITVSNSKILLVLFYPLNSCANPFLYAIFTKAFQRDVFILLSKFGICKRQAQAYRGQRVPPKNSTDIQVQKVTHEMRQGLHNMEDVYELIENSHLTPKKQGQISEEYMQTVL
A general note: Quantitative high-throughput screening tests each substance at several concentrations.

Assay [2] can be described thus: qHTS assay to identify small molecule agonists of the estrogen receptor alpha (ER-alpha) signaling pathway in the presence of an antagonist - cell viability counter screen (AID 1259386).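 Also: series mostly up to about 92 µM; cells exposed to compounds for 22 h at 37 °C before the viability read; nearly all actives have a fitted effect of over 30% in size.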 In outline: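 Cell viability in VM7Luc4E2 cells (endogenous full-length ER-alpha) measured by CellTiter-Fluor fluorescence in the same wells as the luciferase screen. Cells pre-cultured 5 days in charcoal-stripped serum, then treated 22 h with compounds at 15 concentrations plus 10.0nM ICI-182,780.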

Assay [3] deals with Progesterone receptor (Homo sapiens) (UniProt P06401). Description: qHTS assay to identify small molecule agonists of the progesterone receptor (PR) signaling pathway (AID 1346784; calls by dose curve; also: nearly all actives have a fitted effect of over 30% in size). In outline:
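Agonist mode, quantitative HTS format in a HEK 293T line expressing a UAS-controlled beta-lactamase reporter; 16 hr compound exposure at 37C in 2% charcoal-stripped FBS, then LiveBLAzer B/G FRET fluorescence.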

The target is the same in assay [4]. In words: qHTS assay to identify small molecule antagonists of the progesterone receptor (PR) signaling pathway (AID 1346795; active = well fitted inhibition curve with a large enough effect in the signal ratio in the repeat runs, not every such curve was filed as active; the % refers to the signal ratio; also: potency is read from the fitted curve at half-maximal effect). In outline:
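HEK293T PR-UAS-bla reporter cells in charcoal-stripped serum (2%) received compound after a 6 hr settling period, followed by R5020 agonist at 1 nM final; 16 hr incubation preceded the FRET substrate step and fluorescence measurement.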

Assay [5] is described as follows: qHTS assay to identify small molecule agonists of the progesterone receptor (PR) signaling pathway - cell viability counter screen (AID 1346799; calls by dose curve; also: nearly all actives have a fitted effect of over 45% in size). An outline of the steps:
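Counter screen for cytotoxicity: compound-treated PR-UAS-bla HEK293T cells (16 hr, 37C, 5% CO2) were assayed with CellTiter-Glo, luminescence measured after 30 min at room temperature.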

A short description of assay [6]: qHTS assay to identify small molecule antagonists of the TGF-beta/Smad signaling pathway - cell viability counter screen (AID 1346824). Also: nearly all actives have a fitted effect of over 50% in size. An outline of the steps:
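SBE-bla HEK 293T cells, incubated overnight, then compound plus 0.25 ng/mL TGF-beta1 (stock added) for 5 hr at 37 C. Viability was read in the same wells by CellTiter-Glo luminescence after 30 min at room temperature.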

Assay [7] is described as follows: qHTS assay to identify small molecule agonists of the TGF-beta/Smad signaling pathway - cell viability counter screen (AID 1346829). Also: top concentration of the series differs between compounds; nearly all actives have a fitted effect of over 45% in size. In outline:
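Compound-treated SBE-bla HEK 293T cells (5 hr, 37 C) were assessed for viability with CellTiter-Glo in parallel with the reporter read.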

Assay [8] can be described thus: qHTS assay to identify small molecule agonists of the TGF-beta/Smad signaling pathway (AID 1346859; active = well fitted activation curve with a large enough effect in the signal ratio in the repeat runs, not every such curve was filed as active; the % refers to the signal ratio; also: series mostly up to about 77 µM). An outline of the steps:
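Smad-responsive beta-lactamase reporter cells (HEK 293T) received compounds from DMSO stocks after overnight attachment, were incubated 5 hr, then treated 2 hr with FRET substrate before dual-emission fluorescence measurement (405 nm excitation).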

Assay [9] has as its target Thyrotropin-releasing hormone receptor (Homo sapiens) (UniProt P34981). Description: qHTS assay to identify small molecule antagonists of the thyrotropin-releasing hormone receptor (TRHR) signaling pathway (AID 1346877; active = well fitted inhibition curve with a large enough effect in the repeat runs, not every such curve was filed as active; also: series mostly up to about 51 µM). In outline:
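TRHR-expressing HEK293 cells loaded with calcium dye for 2 h at 37 C; compounds pre-incubated 5 min at room temperature before TRH challenge at 1 nM final. Intracellular calcium fluorescence read kinetically for 3 min; 15 concentrations in triplicate.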

Assay [10] shares this target. In words: qHTS assay to identify small molecule agonists of the thyrotropin-releasing hormone receptor (TRHR) signaling pathway (AID 1346891; calls by dose curve; also: series mostly up to about 58 µM). An outline of the steps:
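Agonist-mode calcium mobilisation screen: TRHR-transfected HEK293 cells cultured overnight (18 h), dye-loaded for 2 h at 37 °C, exposed to compounds, and monitored by fluorescence for 3 min.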

Assay [11] is described as follows: Human pregnane X receptor (PXR) small molecule agonists, qHTS cell viability counter screen (AID 1346977). Also: nearly all actives have a fitted effect of over 50% in size. In outline:
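Measures live-cell protease fluorescence (CellTiter-Fluor) in PXR-Luc HepG2 cells treated 24hr with compounds at 37C. Cells had 5hr to attach before pin transfer of DMSO solutions.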

Assay [12] in a line: Caspase-3/7 induction in HepG2 cells by small molecules, qHTS assay (AID 1346978). Also: nearly all actives have a fitted effect of over 15% in size. An outline of the steps:
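Wild-type HepG2 cells, 2,000/well, settled 5 hr at 37 C and 5% CO2, then compound-treated for 17 hr; caspase-3/7 activity read by luminescent Caspase-Glo 3/7 after 30 min at room temperature.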

The nature of assay [13]: Caspase-3/7 induction in CHO-K1 cells by small molecules, qHTS cell viability counter screen (AID 1346979). Also: nearly all actives have a fitted effect of over 35% in size. Also: potency is read from the fitted curve at half-maximal effect. An outline of the steps: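 In the same wells as the caspase read, viability of compound-treated wild-type CHO-K1 cells was assessed using CellTiter-Fluor, added after 16hr at 37C and measured by fluorescence following 1hr further incubation.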
Assay [14] can be described thus: Caspase-3/7 induction in CHO-K1 cells by small molecules, qHTS assay (AID 1346980). Also: nearly all actives have a fitted effect of over 15% in size. An outline of the steps: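 Wild-type CHO-K1 cells exposed to compounds for 17hr at 37 C, 5% CO2. Caspase-3/7 activity then measured by Caspase-Glo 3/7 luminescence after 30min at room temperature.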
Assay [15] in a line: Caspase-3/7 induction in HepG2 cells by small molecules, qHTS cell viability counter screen (AID 1346981). Also: series mostly up to about 92 µM; nearly all actives have a fitted effect of over 30% in size. In outline: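 Wild-type HepG2 cells, 2,000/well, settled 5 hr at 37 C, 5% CO2 before compound addition. Viability read by CellTiter-Fluor fluorescence, reagent added after 16 hr compound exposure, then 1 hr at 37C, in the same wells as the caspase read.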
The nature of assay [16]: qHTS assay to identify small molecule antagonists of the progesterone receptor (PR) signaling pathway - cell viability counter screen (AID 1346798). Also: series mostly up to about 92 µM; nearly all actives have a fitted effect of over 50% in size. In outline: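 Same-well multiplex: after 16 hr at 37C with compound and R5020 stimulation, HEK293T cells carrying a UAS-bla reporter received LiveBLAzer substrate (2 hr RT), then CellTiter-Glo (30 min RT) for luminescent viability.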

Assay [17] has as its target Nuclear receptor subfamily 1 group I member 2 (Homo sapiens) (UniProt O75469). Description: Human pregnane X receptor (PXR) small molecule agonists, qHTS assay (AID 1346982). Also: nearly all actives have a fitted effect of over 35% in size. Also: potency is read from the fitted curve at half-maximal effect. In outline:
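PXR-Luc HepG2 reporter cells (CYP3A4-driven luciferase) in 5% charcoal-stripped FBS medium, plated 5 h before compound addition, then treated 24 h at 37C. Luciferase read by ONE-Glo luminescence after 30 min at room temperature.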

Assay [18] concerns the target Nuclear receptor subfamily 1 group I member 2 (Rattus norvegicus) (UniProt Q9R1A7). Description: Rat pregnane X receptor (rPXR) activation by small molecules, qHTS assay (AID 1346983). Also: potency is read from the fitted curve at half-maximal effect; nearly all actives have a fitted effect of over 20% in size. As to conditions: rPXR luciferase reporter cells, One-Glo luminescence, 24 h; max activation: active compounds read high. An outline of the steps: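 Cell-based rPXR activation assay: rPXR cells, 2,000 per well, rested 5hr at 37 C, then exposed to compounds in DMSO for 24 hr at 37 C. Luciferase activity read by One-Glo luminescence after 30 min at room temperature.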

Assay [19] has as its target Nuclear receptor subfamily 1 group I member 2 (Homo sapiens) (UniProt O75469). In words: CYP3A4 induction through human pregnane X receptor (PXR) by small molecules, qHTS assay (AID 1346984). Also: nearly all actives have a fitted effect of over 40% in size. In outline: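 DPX-2 HepG2 cells carrying a PXR response element and CYP3A4-promoter luciferase construct, treated with compounds 24 hr at 37C. Then P450-Glo CYP3A4 Luciferin-IPA substrate (3uM final) for 3 hr at 37C, One-Glo added, luminescence read.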

Assay [20] shares this target. Description: Human pregnane X receptor (PXR) activation by small molecules, qHTS assay (AID 1346985). Also: nearly all actives have a fitted effect of over 40% in size. In outline: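 DPX-2 cells (HepG2 co-transfected with a PXR response element and a CYP3A4-promoter luciferase construct) were seeded at 2,000 per well, rested 5 hr at 37C, then exposed to DMSO-dissolved compounds for 24 hr. Activation was read as luciferase luminescence.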

The structures appear in SMILES notation. Unmarked numbers belong to inactive results. Records with an inconclusive call do not appear. Active and inactive are the calls of the source. Unless noted, calls follow the shape of the dose curve; as a rule, active = well fitted curve in the direction sought with a large enough effect in the repeat runs; inconclusive = weak or mixed curves; inactive = no such curve, though single readings can be large; an effect the other way counts as inactive or inconclusive.

The results in this text go back to PubChem BioAssay (Tox21).

Progesterone receptor (Homo sapiens), sequence (P06401 whole entry, looked up): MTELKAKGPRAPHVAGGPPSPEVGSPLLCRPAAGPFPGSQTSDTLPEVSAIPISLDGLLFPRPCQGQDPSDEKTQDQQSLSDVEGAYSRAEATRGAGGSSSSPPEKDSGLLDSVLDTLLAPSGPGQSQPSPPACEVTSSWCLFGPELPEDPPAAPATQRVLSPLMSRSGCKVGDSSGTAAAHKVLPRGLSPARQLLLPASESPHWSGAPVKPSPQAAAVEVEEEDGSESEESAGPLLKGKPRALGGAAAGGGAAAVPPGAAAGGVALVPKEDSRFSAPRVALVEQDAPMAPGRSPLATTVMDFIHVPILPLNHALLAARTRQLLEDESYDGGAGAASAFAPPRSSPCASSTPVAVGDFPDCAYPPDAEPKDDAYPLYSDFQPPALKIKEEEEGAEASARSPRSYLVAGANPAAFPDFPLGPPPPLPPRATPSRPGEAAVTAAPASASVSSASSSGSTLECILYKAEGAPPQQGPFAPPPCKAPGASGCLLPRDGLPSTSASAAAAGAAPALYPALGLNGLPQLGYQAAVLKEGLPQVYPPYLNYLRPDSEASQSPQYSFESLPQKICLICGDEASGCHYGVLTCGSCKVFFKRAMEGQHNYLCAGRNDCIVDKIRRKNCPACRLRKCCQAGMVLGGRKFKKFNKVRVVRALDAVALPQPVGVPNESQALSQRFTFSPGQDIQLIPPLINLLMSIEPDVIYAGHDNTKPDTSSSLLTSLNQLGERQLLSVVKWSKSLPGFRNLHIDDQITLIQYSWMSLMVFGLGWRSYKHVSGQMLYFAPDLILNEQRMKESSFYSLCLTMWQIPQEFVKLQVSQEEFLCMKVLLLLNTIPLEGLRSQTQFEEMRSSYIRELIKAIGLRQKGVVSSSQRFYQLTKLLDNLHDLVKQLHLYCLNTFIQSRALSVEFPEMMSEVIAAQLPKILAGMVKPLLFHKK
Nuclear receptor subfamily 1 group I member 2 (Homo sapiens), sequence (O75469 whole entry, looked up): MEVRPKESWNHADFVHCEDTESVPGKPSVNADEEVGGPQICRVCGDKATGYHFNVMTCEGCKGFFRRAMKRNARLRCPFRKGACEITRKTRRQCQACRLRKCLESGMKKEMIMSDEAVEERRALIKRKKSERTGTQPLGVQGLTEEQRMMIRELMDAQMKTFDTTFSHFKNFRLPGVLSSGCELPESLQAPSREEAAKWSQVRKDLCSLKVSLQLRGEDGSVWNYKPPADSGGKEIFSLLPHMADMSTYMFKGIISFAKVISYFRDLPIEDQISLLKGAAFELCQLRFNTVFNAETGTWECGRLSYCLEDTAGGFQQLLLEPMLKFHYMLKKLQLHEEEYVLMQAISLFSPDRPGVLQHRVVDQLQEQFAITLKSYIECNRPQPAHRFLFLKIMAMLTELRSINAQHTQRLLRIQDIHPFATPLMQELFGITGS
Thyrotropin-releasing hormone receptor (Homo sapiens), sequence (P34981 whole entry, looked up): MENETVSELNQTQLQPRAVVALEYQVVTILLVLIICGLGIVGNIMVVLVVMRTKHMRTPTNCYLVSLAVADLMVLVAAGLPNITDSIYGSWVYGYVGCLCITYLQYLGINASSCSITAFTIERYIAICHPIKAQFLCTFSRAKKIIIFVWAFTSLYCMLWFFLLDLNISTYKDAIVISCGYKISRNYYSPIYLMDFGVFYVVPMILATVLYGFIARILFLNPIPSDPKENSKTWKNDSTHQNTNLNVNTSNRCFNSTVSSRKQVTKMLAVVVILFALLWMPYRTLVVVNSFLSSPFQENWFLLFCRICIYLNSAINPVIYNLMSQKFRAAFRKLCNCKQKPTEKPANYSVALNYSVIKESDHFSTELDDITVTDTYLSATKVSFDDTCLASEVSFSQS
Nuclear receptor subfamily 1 group I member 2 (Rattus norvegicus), sequence (Q9R1A7 whole entry, looked up): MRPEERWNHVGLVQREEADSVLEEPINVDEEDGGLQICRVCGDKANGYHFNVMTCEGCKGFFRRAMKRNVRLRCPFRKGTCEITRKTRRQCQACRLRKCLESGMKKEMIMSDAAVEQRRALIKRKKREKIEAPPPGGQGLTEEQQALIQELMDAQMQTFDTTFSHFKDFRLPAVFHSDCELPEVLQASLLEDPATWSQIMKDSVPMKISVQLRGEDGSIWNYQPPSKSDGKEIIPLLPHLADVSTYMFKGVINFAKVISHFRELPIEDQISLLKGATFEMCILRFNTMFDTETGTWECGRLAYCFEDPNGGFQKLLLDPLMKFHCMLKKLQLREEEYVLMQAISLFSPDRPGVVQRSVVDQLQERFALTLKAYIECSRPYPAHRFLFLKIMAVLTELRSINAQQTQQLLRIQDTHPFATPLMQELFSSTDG

As to `C=CC(=O)OC`, the Potency entry in assay [1], in [2], in assay [3], in [4], in assay [5] and in [6] was “inactive” each time. The Potency result in [7], in [9], in assay [10], in assay [11], in assay [12] and in assay [13] was “inactive” each time. Also, the Potency result in assay [14] and in assay [15] was “inactive” throughout. The call in assay [8] was inactive.

On to `O=S(=O)(Cl)c1ccccc1`, for which the Potency entry in assay [1], in [2], in assay [3], in assay [4], in assay [16] and in [5] was “inactive” in each case. The Potency entry in [6], in assay [7], in assay [11], in assay [12], in assay [13] and in [14] was “inactive” throughout. The Potency result in [15] and in assay [17] was “inactive” each time. Further, the outcome in assay [8] was inactive.

With `CC(=O)[C@H]1CC[C@H]2[C@@H]3CC[C@H]4C[C@](C)(O)CC[C@]4(C)[C@H]3CC[C@]12C`, the Potency entry in assay [1], in [2], in assay [3], in [4], in assay [16] and in assay [5] was “inactive” each time. Moreover, the Potency result in [6], in assay [7], in assay [11], in assay [12], in assay [13] and in [14] was “inactive” in each case. The Potency result in assay [15], in assay [17], in assay [19] and in [20] was “inactive” throughout. Besides, in assay [8], the outcome was inactive. For the same molecule, in assay [18], the Potency is 3.98 µM (active).

As to `O=S1OC[C@@H]2[C@H](CO1)[C@]1(Cl)C(Cl)=C(Cl)[C@@]2(Cl)C1(Cl)Cl` (stereo not given in full), the Potency result in assay [1], in assay [2], in assay [3], in assay [16], in [5] and in assay [6] was “inactive” in each case. Besides, the Potency entry in assay [7], in assay [12] and in assay [15] was “inactive” in each case. Besides, the Potency in assay [4] is 30.6 µM (active). Besides, the outcome in assay [8] was inactive.

For `C=CC(=O)OCCCCO`, the Potency entry in assay [1], in [2], in assay [3], in [4], in assay [16] and in assay [5] was “inactive” each time. In addition, the Potency entry in [6], in assay [7], in assay [9], in assay [10], in assay [11] and in assay [12] was “inactive” in each case. The Potency result in [14] and in assay [17] was “inactive” in each case. The Potency in [13] was 54.5 µM (active).

For the molecule `COC(C)(C)CCC[C@H](C)C/C=C/C(C)=C/C(=O)OC(C)C`, the Potency result in assay [1], in [2], in [3], in assay [4], in assay [16] and in [6] was “inactive” each time. The Potency entry in assay [7], in [9], in assay [10], in assay [11], in assay [12] and in assay [13] was “inactive” each time. In addition, the Potency entry in assay [14] and in [15] was “inactive” in each case. Also, in assay [8], the result was inactive.

As to `O=C(CBr)c1ccccc1`, the Potency result in assay [1], in assay [2], in assay [3], in assay [4], in assay [16] and in [5] was “inactive” each time. In addition, the Potency result in assay [6], in [9], in assay [10], in assay [11], in [12] and in assay [14] was “inactive” in each case. Further, the Potency result in [15] and in [17] was “inactive” throughout. For the same molecule, in assay [8], the call was inactive.

On to `CCBr`, for which the Potency entry in [1], in assay [2], in [3], in assay [4], in assay [16] and in [5] was “inactive” throughout. In addition, the Potency entry in assay [6], in assay [9], in assay [10], in assay [11], in [12] and in assay [13] was “inactive” throughout. The Potency entry in [14] and in [15] was “inactive” throughout. The molecule was classed as inactive in [8].

In the case of `O=C1C(Cl)C(CCl)CN1c1cccc(C(F)(F)F)c1` (stereo not given), the Potency result in assay [1], in assay [2], in assay [3], in assay [5], in assay [6] and in assay [7] was “inactive” each time. The Potency entry in assay [9], in assay [10], in assay [11], in assay [12], in [13] and in assay [14] was “inactive” in each case. Further, the Potency entry in assay [15] is “inactive”. The Potency was 30.6 µM (active) in [4] and 24.3 µM (active) in [17]. Besides, the call in assay [8] was inactive.
